Source: PubChem BioAssay (Tox21)
Several values for one entry are separate records, joined by “and”; a condition that tells them apart may be missing. Identical values can stand only once. Records with an inconclusive call do not appear. Entries that show only a call come without a potency. Some structures have more than one record in an assay (separate samples or runs), and their calls can disagree. Activity calls are given as the source filed them. The call rests on the fitted dose curve; in most records, active means well fitted cell-killing curve with a large enough effect in the repeat runs; inconclusive means weak or mixed curves; inactive means flat fitted curve, though single readings scatter.

Test: qHTS RealTime-Glo MT Cell Viability Assay in HepG2 cells - 24 hour (AID 1224867); further: nearly all actives have a fitted effect of over 50% in size
Conditions: RealTime-Glo luminescence; series mostly up to 76.8 µM
Source text: U.S. Tox21 Program National Center for Advancing Translational Sciences [NCATS] NIH Chemical Genomics Center [NCGC] U.S. Environmental Protection Agency [EPA] National Institutes of Environmental Health Sciences [NIEHS] National Toxicology Program [NTP] U.S. Food and Drug Administration [FDA] Tox21 Assay Overview: Measure of cell viability is critical in the cell-base assay. Analysis of cell viability is necessary for the characterization of cell responses to cytotoxic drugs and environmental stress. A RealTime-Glo MT Cell Viability Assay to monitor cell viability in real time of continues cell culture during 40 hours of compound treatment was used to screen Tox21 10K library compounds in HepG2 cells. The RealTime-Glo MT Cell Viability Assay is a nonlytic, homogeneous, bioluminescent method to measure cell viability in real time using a simple, plate-based method. The assay involves adding NanoLuc luciferase and a cell-permeant prosubstrate to cells in culture. Viable cells reduce the proprietary prosubstrate to generate a substrate for NanoLuc luciferase. This substrate diffuses from cells into the surrounding culture medium, where it is rapidly used by the NanoLuc Enzyme to produce a luminescent signal. The signal correlates with the number of viable cells, making the assay well suited for cytotoxicity studies.
Tox21 Assay Protocol Summary: The mixture of HepG2 cell suspension and reagents were dispensed at 600cells/6 ul/well in 1536-well tissue culture treated black solid bottom plates using a Multidrop dispenser. After the assay plates were incubated at a 37 C/5% CO2 incubator for 5 hours, 23 nL of compounds dissolved in DMSO, positive and negative controls was transferred to the assay plate by a pintool work station. The plates were incubated at 37 C for 40 hours. The luminescence intensity were measured at 0h, 8h, 16h, 24h, 32h and 40h time points using ViewLux plate reader during compound treatment.
Potency means the concentration at half of the fitted maximal effect.

**Q.** For `CCc1ccccc1N`, which Potency is on record?
**A.** inactive

**Q.** Which Potency does the source give for `Cc1ccc2c(C)cccc2c1` here?
**A.** inactive

**Q.** Which Potency does the source give for `O=C(O)C(Cl)(Cl)Br` here?
**A.** inactive

**Q.** Which Potency does the source give for `C=CC(=O)OCC` here?
**A.** inactive

**Q.** With `CC(C)(C)CC(C)(C)c1ccc(O)cc1` as the compound, how does the Potency read?
**A.** 46.2 µM (active) and inactive

**Q.** Which Potency does the source give for `N#CC(C#N)=C(C#N)C#N` here?
**A.** inactive

**Q.** Which Potency does the source give for `C=CC(=O)NC(C)(C)CC(C)=O` here?
**A.** inactive

**Q.** For `C[N+](C)(C)CC1CO1` (stereo not given), which Potency is on record?
**A.** inactive

**Q.** Which Potency does the source give for `FC(Cl)(Cl)C(F)(Cl)Cl` here?
**A.** inactive

**Q.** With `CCCCC(CC)CO[N+](=O)[O-]` (stereo not given) as the compound, how does the Potency read?
**A.** inactive

**Q.** With `CC[N+]1(CCOC(=O)C(O)(c2ccccc2)c2ccccc2)CCCCC1` as the compound, how does the Potency read?
**A.** inactive

**Q.** For `CCCCCCCCCCCC[N+](C)(C)CCOc1ccccc1`, which Potency is on record?
**A.** 21.9 µM (active) and 9.52 µM (active)

**Q.** With `CC(CC(C(N)=O)(c1ccccc1)c1ccccc1)N(C)C` (stereo not given) as the compound, how does the Potency read?
**A.** inactive

**Q.** With `O=C(O)CCCOc1ccc(Cl)cc1Cl` as the compound, how does the Potency read?
**A.** inactive

**Q.** For `C[N+]1(CCC(C(N)=O)(c2ccccc2)c2ccccc2)CCCCC1`, which Potency is on record?
**A.** inactive

**Q.** For `O=C=NC1CCCCC1`, which Potency is on record?
**A.** inactive

**Q.** For `CC(C)(C)OOC(C)(C)CCC(C)(C)OOC(C)(C)C`, which Potency is on record?
**A.** inactive

**Q.** Which Potency does the source give for `O=C(Cc1ccccc1)OCCc1ccccc1` here?
**A.** inactive

**Q.** Which Potency does the source give for `Cc1nc2ccccc2c(=O)n1-c1ccccc1Cl` here?
**A.** inactive

**Q.** For `NCCc1cc(O)c(O)cc1O`, which Potency is on record?
**A.** inactive

**Q.** Which Potency does the source give for `COCc1cnc(C2=NC(C)(C(C)C)C(=O)N2)c(C(=O)O)c1` (stereo not given) here?
**A.** inactive

**Q.** For `O=C(NCNC(=O)NC1C(=O)NC(=O)N1CO)NC1C(=O)NC(=O)N1CO` (stereo not given), which Potency is on record?
**A.** inactive

**Q.** With `Cc1ccccc1` as the compound, how does the Potency read?
**A.** inactive

**Q.** With `C[C@H]1O[C@H](OC2[C@@H](O)[C@@H](O)C(O)[C@H](O)[C@H]2O)[C@@H](N)C[C@@H]1N=C(N)C(=O)O` (stereo not given in full) as the compound, how does the Potency read?
**A.** inactive

**Q.** With `CCNC(=O)NC(=O)/C(C#N)=N/OC` as the compound, how does the Potency read?
**A.** inactive

**Q.** For `CCCN(CCC)c1c([N+](=O)[O-])cc(C(C)C)cc1[N+](=O)[O-]`, which Potency is on record?
**A.** inactive

**Q.** For `CCN(C(C)=O)c1cccc(-c2ccnc3c(C#N)cnn23)c1`, which Potency is on record?
**A.** inactive

**Q.** Which Potency does the source give for `CCOP(=S)(S)OCC` here?
**A.** inactive

**Q.** Which Potency does the source give for `COC(=O)Cc1ccccc1` here?
**A.** inactive

**Q.** For `CCCCCl`, which Potency is on record?
**A.** inactive

**Q.** Which activity change, negative = cytotoxicity does the source give for `Nc1c(Br)cc(Br)c2c1C(=O)c1ccccc1C2=O` here?
**A.** -0.948% [at 15.8 µM] (inactive)

**Q.** With `CC1(C)[C@H](C(=O)O[C@H](C#N)c2cccc(Oc3ccccc3)c2)[C@@H]1C=C(Br)Br` as the compound, how does the Potency read?
**A.** inactive

**Q.** For `CCCCCBr`, which Potency is on record?
**A.** inactive

**Q.** For `CN(C1CCCCC1)C1CCCCC1`, which Potency is on record?
**A.** inactive

**Q.** For `CN1CC[C@]23c4c5ccc(O)c4O[C@H]2[C@@H](O)C=C[C@H]3[C@H]1C5`, which Potency is on record?
**A.** inactive

**Q.** With `CN(C)N` as the compound, how does the Potency read?
**A.** inactive

**Q.** With `O=CC=O` as the compound, how does the Potency read?
**A.** inactive

**Q.** For `C[C@]12CC[C@H]3[C@@H](CCC4=CC(=O)CC[C@@H]43)[C@@H]1CC[C@@H]2OC(=O)CCc1ccccc1`, which Potency is on record?
**A.** inactive

**Q.** For `CN1C(=O)CN=C(c2ccccc2)c2cc([N+](=O)[O-])ccc21`, which Potency is on record?
**A.** inactive

**Q.** Which Potency does the source give for `O=C(CCl)CCl` here?
**A.** inactive
